Many of the other results were omitted from the sample, so hits are more common in it than they were.
STK33 kin inh = human STK33 kinase inhibition. ADP-Glo luminescence, MBP substrate. inhibition, % at 12.5 µM. 0.44% of 27,000 active. AID 2322; in the data active means inhibition above about 20%
Target sequence (Q9BYT3 whole entry, looked up): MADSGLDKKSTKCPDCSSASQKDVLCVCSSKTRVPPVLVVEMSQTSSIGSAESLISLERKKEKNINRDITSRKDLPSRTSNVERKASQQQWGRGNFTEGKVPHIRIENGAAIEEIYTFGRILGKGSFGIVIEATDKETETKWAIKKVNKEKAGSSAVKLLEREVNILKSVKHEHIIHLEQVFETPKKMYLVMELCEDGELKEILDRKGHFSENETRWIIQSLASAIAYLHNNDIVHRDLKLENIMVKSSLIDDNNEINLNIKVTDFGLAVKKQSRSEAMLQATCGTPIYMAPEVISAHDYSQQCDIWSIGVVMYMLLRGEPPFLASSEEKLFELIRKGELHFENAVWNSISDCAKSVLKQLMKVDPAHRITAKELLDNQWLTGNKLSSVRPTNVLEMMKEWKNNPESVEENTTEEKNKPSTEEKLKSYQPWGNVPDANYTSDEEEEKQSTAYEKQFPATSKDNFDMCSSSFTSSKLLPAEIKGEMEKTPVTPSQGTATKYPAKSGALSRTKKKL
PD-1 reversal = reversal of PD-1 mediated T-cell inhibition; primary human CD4 T cells, PD-L1 beads, CellTiter-Glo 96 h; activation, % (concentration not given with the values); 29,000 tested, under 10 active; call rule not given here
NOMO-1 viab = STK33 inhibitor candidate reducing NOMO-1 cell viability; 7.5% of 37,000 active; NOMO-1 AML viability, CellTiter-Glo luminescence, 72 h; AID 2330; inhibition, % (test concentration not listed); in the data active means inhibition above about 80%
Each line names hits and unclear results; the compound was inactive in the other large screens.

COc1ccc(NC(=O)Nc2ccc3c(c2)C(=O)N([C@H](C)CO)C[C@H](C)[C@@H](CN(C)Cc2ccc(C(F)(F)F)cc2)OCCCC[C@@H](C)O3)cc1	NOMO-1 viab 110 (no result: PD-1 reversal)
C[C@H](CO)N1C[C@H](C)[C@H](CN(C)S(=O)(=O)c2ccccc2)Oc2ccc(NC(=O)Nc3ccc(F)cc3)cc2CC1=O	NOMO-1 viab 95
COc1ccc(S(=O)(=O)N(C)C[C@@H]2Oc3c(NC(=O)c4nc5ccccc5s4)cccc3C(=O)N([C@H](C)CO)C[C@@H]2C)cc1	NOMO-1 viab 117.0 (no result: STK33 kin inh)
C[C@H](CO)N1C[C@H](C)[C@H](CN(C)Cc2ccc(C(=O)Nc3ccccc3N)cc2)Oc2ccc(N(C)C)cc2CC1=O	NOMO-1 viab 141 (no result: STK33 kin inh)
CC(C(=O)Nc1ccc(Oc2ccccc2)cc1)N(c1ccc(Cl)cc1)S(C)(=O)=O (stereo not given)	none (no result: PD-1 reversal)
Cc1cc(Cl)ccc1OC(C)C(=O)Nc1cccc(NC(=O)c2ccco2)c1 (stereo not given)	none (no result: PD-1 reversal)
C[C@@H]1CCCCO[C@H](CN(C)Cc2ccc(Cl)c(Cl)c2)[C@@H](C)CN([C@H](C)CO)C(=O)c2cc(NS(=O)(=O)c3cccs3)ccc2O1	none (no result: PD-1 reversal)
CCC1=NC(C(F)(F)F)(C(F)(F)F)C2=C(CC(C)(C)CC2=O)N1Cc1ccccc1	none (no result: STK33 kin inh)
C[C@@H]1CCCCO[C@@H](CN(C)C(=O)NC2CCCCC2)[C@@H](C)CN([C@H](C)CO)C(=O)c2cc(NC(=O)Nc3ccc(C(F)(F)F)cc3)ccc2O1	NOMO-1 viab 99.5
C[C@H]1CN([C@@H](C)CO)C(=O)Cc2cc(N(C)C)ccc2O[C@@H]1CN(C)S(=O)(=O)c1ccc(Cl)cc1	none (no result: PD-1 reversal)
Fc1ccccc1-c1nnc(SCc2nc3ccccc3[nH]2)n1-c1ccccc1	none (no result: PD-1 reversal)
COc1ccc(NC(=O)c2ccccc2NC(=O)COc2cccc(OC)c2)cc1	none
COC(=O)c1cccc(N=C(N)N=C(N)N)c1	none (no result: STK33 kin inh)
O=c1cc(-c2ccccc2)oc2ccccc12	none
COc1ccc(NC(=O)Nc2cccc3c2O[C@H](CN(C)Cc2ccc(C(F)(F)F)cc2)[C@H](C)CN([C@H](C)CO)C3=O)cc1	none (no result: STK33 kin inh)
O=C(CSc1nnnn1-c1ccc(O)cc1)Nc1ccc(F)cc1	none
COc1c(-c2ccc(O)cc2)oc2cc(O)cc(O)c2c1=O	none
C[C@@H]1CN([C@@H](C)CO)C(=O)c2cccc(NC(=O)C3CCCCC3)c2O[C@@H]1CN(C)Cc1ccc(Cl)c(Cl)c1	NOMO-1 viab 96 (no result: STK33 kin inh)
COc1ccc2c(c1)OCC(Cc1ccc(OC)c(O)c1)C2=O (stereo not given)	NOMO-1 viab 109.3 (no result: PD-1 reversal)
C[C@H]1CN([C@@H](C)CO)C(=O)Cc2cc(NS(=O)(=O)c3ccc(Cl)cc3)ccc2O[C@@H]1CN(C)Cc1ccccc1	NOMO-1 viab 106.8
CNC(=O)CCc1cc2ccccc2[nH]1	none (no result: STK33 kin inh)
C[C@H](CO)N1C[C@H](C)[C@H](CN(C)Cc2ccc(Cl)c(Cl)c2)Oc2ccc(NS(=O)(=O)c3ccc(F)cc3)cc2C1=O	none
O=C(COc1cccc(NC(=O)c2ccccc2Cl)c1)c1ccc(F)cc1	none
CCC1SC2=NCN(c3ccccc3)CN2C1=O (stereo not given)	NOMO-1 viab 101 (no result: STK33 kin inh)
C[C@@H]1CN([C@@H](C)CO)C(=O)c2cc(NC(=O)Nc3cccc4ccccc34)ccc2O[C@@H]1CN(C)Cc1ccc(C(=O)Nc2ccccc2N)cc1	NOMO-1 viab 110 (no result: STK33 kin inh)
COC(=O)c1ccc(Cl)c(NC(=O)CSc2nc(-c3ccccc3)cc(C(F)(F)F)n2)c1	NOMO-1 viab 113
Cc1ccc(NC(=O)COc2ccccc2)c(NC(=O)c2ccc(Cl)cc2)c1	none
Cc1ccc(O)c(C2=Nc3ccccc3N=C(C(F)(F)F)C2)c1	STK33 kin inh inconclusive, NOMO-1 viab 89.1
C[C@@H]1CN([C@@H](C)CO)C(=O)c2cc(NC(=O)C3CCCCC3)ccc2O[C@@H]1CN(C)Cc1ccc2c(c1)OCO2	none (no result: STK33 kin inh)
COc1ccc([Si](C)(C)[C@@H]2[C@@H](CCO)O[C@]3(C(=O)N(Cc4ccc(NC(C)=O)cc4)c4ccccc43)[C@H]2C)cc1	none (no result: PD-1 reversal, NOMO-1 viab)
C[C@H](CO)N1C[C@H](C)[C@@H](CN(C)Cc2ccc(-c3ccccc3)cc2)Oc2ccc(NC(=O)Nc3ccc(C(F)(F)F)cc3)cc2C1=O	NOMO-1 viab 121.9 (no result: STK33 kin inh)
C[C@H](CO)N1C[C@H](C)[C@H](CN(C)Cc2ccccc2)Oc2ccc(NC(=O)Cc3cn(C)c4ccccc34)cc2C1=O	none
O=C(COc1ccc(C2CCCCC2)cc1)Nc1cccc(-c2nc3ncccc3o2)c1	none
C[C@@H]1CN([C@H](C)CO)C(=O)c2cccc(NC(=O)Nc3ccc(C(F)(F)F)cc3)c2O[C@@H]1CN(C)C(=O)Nc1ccc2c(c1)OCO2	NOMO-1 viab 112 (no result: STK33 kin inh)
c1ccc(CSC23CC4CC(CC(C4)C2)C3)cc1	none (no result: STK33 kin inh)
CCOC(=O)c1c(NC(=O)C(C)Oc2ccccc2)sc(C)c1C (stereo not given)	none
O=C(Cn1cc(C(=O)c2ccccc2F)c2ccccc21)Nc1ccccc1	NOMO-1 viab 89
C[C@@H]1CCCCO[C@@H](CN(C)Cc2ccc(C(F)(F)F)cc2)[C@@H](C)CN([C@H](C)CO)C(=O)c2cc(NC(=O)Cc3ccccc3)ccc2O1	NOMO-1 viab 106
Cc1nn(Cc2cccc(C(=O)Nc3ccc(S(=O)(=O)N4CCCCC4)cc3)c2)c(C)c1Cl	none
COc1cc(O)c2c(c1)O[C@H](c1ccc(O)cc1)[C@@H](O)C2=O	none (no result: PD-1 reversal, NOMO-1 viab)
Cc1cc(Br)ccc1NC(=O)CN(C)S(=O)(=O)c1ccc(Cl)cc1	none
C[C@@H]1CN([C@@H](C)CO)C(=O)c2cccc(NC(=O)Nc3ccccc3)c2O[C@@H]1CN(C)Cc1ccc(C(F)(F)F)cc1	NOMO-1 viab inconclusive (no result: STK33 kin inh)
N#Cc1c(-c2ccccc2Cl)cc(C2CC2)nc1N	none (no result: STK33 kin inh)
CCn1c2ccccc2c2cc(NC(=O)CN(C)S(=O)(=O)c3ccccc3)ccc21	none (no result: PD-1 reversal)
COc1ccc(CCNC(=S)NCCc2ccccc2)cc1OC	none (no result: STK33 kin inh)
COc1ccc(CN(C)C[C@@H]2Oc3ccc(NC(=O)Nc4ccc(OC)cc4)cc3CC(=O)N([C@@H](C)CO)C[C@@H]2C)cc1	none
Cc1ccc(C2CC(=O)c3cnc(NCCN4CCOCC4)nc3C2)cc1 (stereo not given)	none (no result: PD-1 reversal)
C[C@@H]1CN([C@@H](C)CO)C(=O)c2cc(NC(=O)Nc3ccc(C(F)(F)F)cc3)ccc2O[C@@H]1CN(C)Cc1ccc(-c2ccccc2)cc1	NOMO-1 viab 126.2 (no result: STK33 kin inh)
Cc1ccc(SC(C)C(=O)Nc2ccc(C(C)(C)C)cc2)cc1 (stereo not given)	none
COc1ccc(N(CC(=O)Nc2ccc(C)cc2C)S(C)(=O)=O)cc1	none
Cc1cc(=O)[nH]c(SCCCOc2cccc(Br)c2)n1	none
CC(C)(C)c1ccc(OCC(O)Cn2cnc3ccccc32)cc1 (stereo not given)	NOMO-1 viab 93.1 (no result: PD-1 reversal)
C[C@H](CO)N1C[C@H](C)[C@H](CN(C)Cc2ccc(C(F)(F)F)cc2)Oc2c(NC(=O)c3ccc(-c4nccs4)cc3)cccc2C1=O	NOMO-1 viab 98 (no result: STK33 kin inh, PD-1 reversal)
O=S1(=O)CC=C(Sc2ccccc2)C1	none (no result: STK33 kin inh)
CCn1c(Sc2ncnc3c2sc2nc(C)cc(C)c23)nnc1-c1cccs1	NOMO-1 viab 103.8 (no result: STK33 kin inh)
Oc1c(C(Nc2ccccn2)c2cccc(OC3CCCC3)c2)ccc2cccnc12 (stereo not given)	NOMO-1 viab 114
Cc1ccc([N+](=O)[O-])cc1N(CC(=O)Nc1ccc(I)cc1)S(C)(=O)=O	NOMO-1 viab 121
CC(NS(=O)(=O)c1ccc(F)cc1)C(=O)Nc1ccccc1F (stereo not given)	none (no result: PD-1 reversal)
COc1cc(OC)c(C2=NOC(C(=O)NCC3CCCO3)C2)cc1Cl (stereo not given)	none (no result: PD-1 reversal, NOMO-1 viab)
O=C(CSc1nc2ccc([N+](=O)[O-])cc2[nH]1)Nc1cc(C(F)(F)F)cc(C(F)(F)F)c1	NOMO-1 viab 130
CCOc1ccccc1C(=O)Nc1ccc(S(=O)(=O)Nc2nc(C)cc(C)n2)cc1	none

Screens (PubChem BioAssay)
